This is part of a sample that, as a whole, favours compounds with a hit. Of some 83,000 tested, about 20% had one in any assay.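 Single-dose data. Exposure time 48 hours. Values below 10 considered active.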 Values without a mark were called inactive. Calls of active or inactive are those of the source.
Columns and labels:
Experiment in all cases: NCI-60 one-dose screen, 48 h (100 = growth as untreated, 0 = no growth, -100 = all killed)
Details in all cases: 10 µM unless noted
NCI-H23 lung = tested on: NCI-H23 lung
NCI-H226 lung = tested on: NCI-H226 lung
NCI-H322M lung = tested on: NCI-H322M lung
HOP-62 NSCLC = tested on: HOP-62 NSCLC
NCI-H460 lung = tested on: NCI-H460 lung
HOP-92 NSCLC = tested on: HOP-92 NSCLC
NCI-H522 lung = tested on: NCI-H522 lung
A549/ATCC NSCLC = tested on: A549/ATCC NSCLC
786-0 renal = tested on: 786-0 renal
COLO 205 colon = tested on: COLO 205 colon
DU-145 prostate = tested on: DU-145 prostate
K-562 leukemia = tested on: K-562 leukemia
MDA-MB-231 breast = tested on: MDA-MB-231 breast
RXF 393 renal = tested on: RXF 393 renal
SF-268 CNS = tested on: SF-268 CNS
SF-295 CNS = tested on: SF-295 CNS
SF-539 CNS = tested on: SF-539 CNS
UACC-257 melanoma = tested on: UACC-257 melanoma
MALME-3M melanoma = tested on: MALME-3M melanoma
M14 melanoma = tested on: M14 melanoma

Row | SMILES | growth (NCI-H23 lung) | growth (NCI-H226 lung) [%] | growth (NCI-H322M lung) [%] | growth (HOP-62 NSCLC) [%] | growth (NCI-H460 lung) | growth (HOP-92 NSCLC) | growth (NCI-H522 lung) | growth (A549/ATCC NSCLC) [%] | growth (786-0 renal) | growth (COLO 205 colon) | growth (DU-145 prostate) | growth (K-562 leukemia) | growth (MDA-MB-231 breast) [%] | growth (RXF 393 renal) [%] | growth (SF-268 CNS) [%] | growth (SF-295 CNS) | growth (SF-539 CNS) | growth (UACC-257 melanoma) [%] | growth (MALME-3M melanoma) [%] | growth (M14 melanoma) [%]
1 | c1ccc(Oc2c3ccccc3nc3ccccc23)cc1 | 8.18% (active) | 47.9 | 56.3 | 16.1 | 3.68% (active) | 8.21% (active) | -27.4% (active) | 34.1 | 1.82% (active) | -10.5% (active) | 8.05% (active) | 8.65% (active) | 31.2 | 25.4 | 22.7 | -39.1% (active) | -19.6% (active) | 56.7 |  | 
2 | COc1ccc(NNS(=O)(=O)O)cc1 | 98.3% | 95 | 116 | 85.1 | 105% | 80.3% | 96% | 95.3 | 103% | 104% | 111% | 99.5% |  | 95.1 | 106 | 92.5% | 95.1% |  | 104 | 92.5
3 | COc1cc(OC)c(NC(=O)C(Sc2nc(C)cc(C)c2C#N)c2ccccc2)cc1Cl (stereo unspecified) | 96.6% | 102 | 106 | 65.5 | 110% | 80.9% | 82.1% | 92.6 | 73.6% | 104% | 102% | 105% | 106 | 73.5 | 85.9 |  | 83.8% | 114 |  | 97.1
4 | Cc1[nH]nc(C(N)=O)c1[N+](=O)[O-] | 89.2% | 87.6 | 105 | 77.5 | 98.9% | 84.1% | 106% | 101 | 103% | 102% | 103% | 126% |  | 86.9 | 99.4 | 99% | 93.3% | 93.7 | 94 | 90.4
5 | Cc1ccc(C(C)C)c(OCC(=O)O)c1 | 107% | 105 | 107 | 101 | 107% | 98% | 111% | 90.8 | 102% | 107% | 121% | 108% | 107 | 114 | 97.5 | 101% | 103% | 88.3 |  | 108
6 | COc1ccc(-c2csc(NC(=O)Nc3nc(-c4ccc(OC)cc4)cs3)n2)cc1 | 66.8% | 70.6 | 90.1 | 106 | 84.7% | 89% | 92.5% | 81.3 | 97.8% | 98.5% | 72.8% | 67.5% | 92.9 | 98.5 | 81.9 | 87.9% | 90% | 67.4 |  | 83.6
7 | Cc1ccc2nc(N)nnc2c1 | 94.6% | 103 | 112 | 105 | 112% | 71.9% | 99% | 109 | 98.4% | 141% | 98.4% | 108% | 127 |  | 98.2 | 118% | 103% | 127 |  | 99.2
8 | COc1cccc(C(=O)NNC(=O)c2cccc3ccccc23)c1 | 107% | 105 | 122 | 97.7 | 117% | 97.2% | 102% | 96 | 104% | 108% | 117% | 98.4% | 110 | 115 | 110 | 124% | 114% | 109 |  | 107
9 | COCC(N)=O | 103% | 99 | 100 | 95 | 108% | 94.5% | 100% | 104 | 92% | 111% | 98.4% | 91.8% | 108 | 108 | 103 | 102% | 96% | 116 |  | 105
10 | CCCOCc1cn[nH]n1 | 107% | 104 | 102 | 99.8 | 111% | 106% | 99.3% | 96 | 102% | 111% | 108% | 104% | 110 | 109 | 103 | 101% | 98.8% | 94 |  | 106
11 | CC(=O)c1cccc(O)c1 | 96.6% | 103 | 106 | 93 | 105% | 103% | 88.9% | 98.9 | 96% | 110% | 105% | 103% | 104 | 112 | 97.1 | 101% | 98% | 99.3 |  | 99.6
12 | O=S(=O)(O)c1ccc(O)c(C2CCCCC2)c1 | 112% | 98.4 | 103 | 87.4 | 108% | 93.2% | 98.5% | 96.6 | 91.1% | 105% | 112% | 123% | 112 | 105 | 105 | 100% | 98.2% | 99.3 |  | 101
13 | C=COC(=O)CCOCC(CC)CCCC (stereo unspecified) | 105% | 98.7 | 98.7 | 97.3 | 106% | 111% | 109% | 89.6 | 91.2% | 111% | 96.5% | 92.9% | 106 | 108 | 99.5 | 102% | 105% | 108 |  | 99.9
14 | O=S(Cc1ccccc1)/C(=C/NC(=S)Nc1ccccc1)c1ccccc1 (stereo unspecified) | 89.3% | 101 | 99.7 | 94.9 | 107% | 101% | 77% | 95.9 | 110% | 101% | 104% | 106% | 108 | 116 | 99.2 | 114% | 99.7% | 98 |  | 98.5
15 | CCOC(=N)CC(=O)Nc1cccc(C)c1Cl | 100% | 84.5 | 99.6 | 102 | 105% | 89.1% | 110% | 106 | 106% | 100% | 107% | 122% | 89.5 | 97.5 | 101 | 97.2% | 99.6% | 103 |  | 
16 | C=C1C(=O)C2CCN1CC2 | 102% | 101 | 99.5 | 101 | 104% | 104% | -53.8% (active) | 97 | 96.2% | 102% | 103% | 57.3% | 125 | 89.6 | 102 | 96.1% | 102% | 108 |  | 92.3
17 | O=[N+]([O-])c1ccc2[nH]c(=S)n(/C=C(/c3ccc(Cl)cc3Cl)S(=O)(=O)Cc3ccc(Cl)cc3Cl)c2c1 | 96.2% | 106 | 100 | 90.3 | 108% | 112% | 88.6% | 83.3 | 94.6% | 99% | 102% | 102% | 96.2 | 109 | 97 | 97.4% | 99.6% | 86.5 |  | 93.6
18 | N#C/C(=C\NC(=S)N=Nc1c(O)[nH]c2ccccc12)c1nc2ccccc2s1 | 94.7% | 77.6 | 101 | 95.4 | 97.4% | 83.8% | 82.9% | 90.3 | 94.8% | 106% | 113% | 101% | 87.9 | 101 | 102 | 107% | 103% | 94.9 |  | 

— PubChem BioAssay (NCI)
